# Screening results as filed in PubChem BioAssay.
# VACV Venus inh: inhibitors of vaccinia virus (Venus reporter); hit rate 0.46% among 330,000; Potency, µM (series often up to 36.5 µM), without a hit: top-dose activity change, negative = inhibition, actives largely listed as inhibitors; Vaccinia virus Venus reporter expression, fluorescence; AID 720580; calls by dose curve; tested in A549 cells; note: potency is the fitted concentration of half-maximal effect; nearly all actives have a fitted effect of over 30% in size
# FMDV antiviral: antivirals against foot and mouth disease virus; Potency, µM (doses to about 57.9 µM), for the others: top-dose activity change, negative = inhibition, actives largely listed as inhibitors; AID 1159524; hit rate 1.2% among 410,000; FMDV antiviral cell-based qHTS; calls by dose curve; tested in HEK293T cells; note: read-out not given here; potency is the fitted concentration of half-maximal effect; nearly all actives have a fitted effect of over 45% in size
# HCMV antiviral: human cytomegalovirus inhibition; hit rate 4.5% among 410,000; AID 1259415; HFF cells, HCMV-luciferase reporter, 72 h; hits give low values; activity change, negative = inhibition, % at 57.5 µM; in the data active = activity change below about -60%; inconclusive = no clear call, values can overlap the other calls; inactive = above about -39%
#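 Compounds were evaluated in HFFs infected with an HCMV luciferase reporter virus (MOI 1 PFU/cell). Luciferase in lysates collected 72 h post infection served as the replication measure.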
# Vaccinia mCherry: vaccinia inhibition (mCherry reporter) | Potency, µM (highest dose often 36.5 µM), for inactives: at the top dose activity change, negative = inhibition, most hits filed as inhibitors | AID 720579 | hit rate 0.63% among 310,000 | Vaccinia virus mCherry reporter infection, fluorescence; calls by dose curve; tested in A549 cells; note: potency is the fitted concentration of half-maximal effect; nearly all actives have a fitted effect of over 35% in size
# HCV inhibitor: inhibitors of hepatitis C virus infection | hit rate 3.4% among 340,000 | Potency, µM (highest dose often 41.8 µM), for the others: at the top dose activity change, negative = inhibition, most hits filed as inhibitors | Huh7.5.1 HCVcc-Cre infection, luciferase reporter, 44 h | AID 651820; note: potency is the fitted concentration of half-maximal effect
#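 Whole-lifecycle infectious HCVcc-Cre system; cells 1,000/well, compound then virus (~0.5 moi) added 4 h after plating, 44 h culture. Luciferase read 15 sec following 15 min substrate incubation, room temp.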
# Sm TGR inh: blocks Schistosoma mansoni thioredoxin glutathione reductase; hit rate 3% among 360,000; Q962Y6; purified TGR, DTNB reduction, TNB absorbance 405 nm; Potency, µM (series often up to 114 µM), for the others: at the highest dose activity change, negative = inhibition, actives largely listed as inhibitors; note: potency is the fitted concentration of half-maximal effect; nearly all actives have a fitted effect of over 60% in size
#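 TGR 20 nM + NADPH 100 uM (dispensed conc.), cpd preinc 15 min RT; start with NADPH (500 uM addition) then DTNB (15 mM addition). Kinetic TNB absorbance, 405 nm filter. Four-parameter Hill fit across titration.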
# Active calls of the source: *; i = inactive; ? = inconclusive; · = no result given; + = active, no number. Most compounds without a hit are left out; they make up all but 9.3% or so of the library. Unless noted, calls come from the whole dose curve; as a rule, active = well fitted curve in the direction sought with a large enough effect; inconclusive = small, poorly fitted or top-dose-only effect, or another doubt; inactive = no such curve, though single readings can be large; an effect the other way counts as inactive or inconclusive. % is set by controls: 0 for no effect and ±100 for the full control effect.
SMILES,VACV Venus inh,FMDV antiviral,HCMV antiviral,Vaccinia mCherry,HCV inhibitor,Sm TGR inh
COc1ccccc1C(c1nnnn1Cc1ccccc1)N1CCN(c2nc3ccccc3s2)CC1 (stereo unspecified),-26%,-25%,-13,·,13µM*,-2%
COc1ccc(C2C(C(=O)/C=C/c3ccco3)=C(O)C(=O)N2CCN2CCOCC2)cc1OC (stereo unspecified),-6%,-16%,-34,-18%,0%,11µM*
O=C(NCc1ccco1)c1nn2c(C(F)(F)F)cc(-c3cccs3)nc2c1Br,-22%,-20%,-14,-5%,?,32µM*
N=c1c2c(-c3ccccc3)c(-c3ccccc3)n(Cc3ccco3)c2ncn1CCN1CCOCC1,·,-2%,-33,·,?,-30%
CCOc1cc(CNCCO)cc(Br)c1OCc1ccc(Cl)cc1,?,?,-99*,?,13µM*,3%
COC(=O)c1cn(NC(=O)/C=C/c2ccc(OC)c(OC)c2)c(=O)c2ccccc12,-3%,-7%,-28,-12%,-25%,-10%
CC(C)=CCc1c(O)cc2oc3c(CC=C(C)C)c(O)c(O)c(CC=C(C)C)c3c(=O)c2c1O,?,22µM*,-101*,?,?,-16%
O=C(CNCc1ccc(Cl)cc1)Nc1cc(S(=O)(=O)N2CCCC2)ccc1Cl,-8%,?,-15,-7%,7.9µM*,·
Cc1cc(C)n(-c2ccc(C(=O)Nc3cccc([N+](=O)[O-])c3)cc2)n1,-6%,-29%,?,-18%,11µM*,2%
O=C(NCCn1cc(SCc2ccc(F)cc2)c2ccccc21)c1ccccc1F,-9%,28µM*,·,?,?,-7%
O=C(CCl)NCc1cc(-c2ccc(Cl)cc2)no1,?,?,-113*,10µM*,11µM*,32µM*
CCOC(=O)c1c(NC(=O)COC(=O)c2ccccc2NC)sc(C(=O)N(C)C)c1C,-2%,25µM*,-12,i,13µM*,-5%
CCCCn1nnc(NC(=O)c2ccc(-c3cccc(Cl)c3)o2)n1,-28%,0%,·,-37%,·,25µM*
O=C(NCc1ccncc1)C1Cc2c(-c3ccc4c(c3)OCO4)ccnc2O1 (stereo unspecified),-23%,-19%,-13,-25%,·,·
O=C1OC(c2ccc(F)cc2)=C/C1=C\c1ccc(O)cc1,·,35%,25,·,-9%,13µM*
Cc1cc(C(=O)N/N=C/c2ccc([N+](=O)[O-])cc2)c2ccccc2n1,·,4%,-1,·,-3%,20%
Cc1ccc(NS(=O)(=O)c2cccc(C(=O)NC3CCN(Cc4ccccc4)CC3)c2)cc1,?,-28%,?,?,13µM*,·
CCCc1nc2ccccc2c(=O)n1/N=C/c1ccccc1O,?,-25%,?,10µM*,?,5%
Cc1ccc(-c2cc(C(=O)N/N=C/c3c(C)nn(-c4ccccc4)c3C)[nH]n2)cc1,·,·,-98*,·,?,3%
COc1ccc(Nc2nc(N3CCN(S(C)(=O)=O)CC3)nc3ccccc23)c(OC)c1,-16%,-9%,13,-6%,-14%,9%
CN1CCN(c2nc(-c3cccnc3)nc3scc(-c4ccccc4)c23)CC1,-6%,-1%,-34,-5%,-9%,5%
COc1ccc(C(=O)NC(C)Cc2cnccn2)cc1OC1CCN(C(C)C)CC1 (stereo unspecified),-10%,-9%,4,-16%,4%,5%
Cc1ccc(S(=O)(=O)Nc2ccc3c(c2)OCCO3)cc1,-4%,22%,15,0%,-8%,6%
Cc1cc(/C=C/c2nc3ccccc3s2)ccc1N(C)C,104%,·,·,18%,·,·
O=C(NC(=S)Nc1cc(Cl)ccc1N1CCOCC1)c1ccc(-c2cccc(Cl)c2)o1,·,23%,29,·,-10%,-17%
SMILES,VACV Venus inh,FMDV antiviral,HCMV antiviral,Vaccinia mCherry,HCV inhibitor,Sm TGR inh
CN(CC(=O)Nc1ccccc1C(=O)NC1CC1)Cc1ccco1,·,-14%,-16,·,3%,-30%
O=c1[nH]c(=O)n(Cc2ccccc2)c2c1CCC2,-14%,·,2,-6%,6%,-1%
N/C(=N\NC(=O)Nc1ccc(Cl)cc1)c1ccccn1,-9%,65%,3,-8%,3%,1%
COc1ccc(NC(=O)c2ccc3c(c2)C(=O)N(CC2CCCO2)C3=O)cc1O (stereo unspecified),-6%,3%,-1,i,10%,-1%
O=C1NCCN(Cc2c(F)cccc2Cl)C1CC(=O)N1CCCO1 (stereo unspecified),-12%,-7%,-7,-23%,1%,28µM*
COCC(C)n1c(C)cc(C(=O)CSc2nc(C)c(C)c(C)n2)c1C (stereo unspecified),·,-16%,?,·,10µM*,-3%
COc1ccc(-c2cc3ccccc3nc2N)cc1OC,·,?,117,·,11µM*,0%
CC(C)CNC(=S)NC(=O)c1ccccc1Cl,-6%,39%,-12,-17%,16%,-16%
CCCOc1ccc(CSc2nc3ccccc3[nH]2)cc1,?,-4%,-92*,?,·,-22%
Cc1ccc(S(=O)(=O)Nc2c(C)n(C)n(-c3ccccc3)c2=O)cc1C(=O)OC(C)C(=O)c1ccccc1 (stereo unspecified),·,20%,-8,·,-5%,·
COc1ccc(NC(=O)CC2CCCC2)cc1S(=O)(=O)N1CCCCC1,-25%,-21%,-40,-6%,-27%,5%
COc1cccc(CNc2nc(NCc3ccccc3)nc3ccsc23)c1,-24%,?,-102*,0%,·,·
O=C(O)C1=C2C(=O)Nc3cccc(c32)C2(C1)C(=O)Nc1ccccc12 (stereo unspecified),-5%,-11%,3,i,·,·
CCCNC(=O)c1ccccc1NC(=O)C1=CSCCO1,·,-4%,-33,·,-12%,8%
O=C1/C(=C/c2cccc(Cl)c2)SC(=S)N1CCC(=O)N1CCCCC1CCO (stereo unspecified),·,-17%,-82*,·,-18%,0%
Cc1ccc(-c2c(C#N)c(N)nc3c2CCCC3)o1,·,-12%,4,·,?,25µM*
NC(=O)CCSC(=S)N1CCOCC1,-18%,1%,0,-24%,10%,?
C=C1CCC[C@]2(C)C[C@H]3OC(=O)C(CNCCN(C)C)[C@H]3CC12 (stereo partly specified),·,-24%,-38,·,6%,-18%
O=[N+]([O-])c1cccc(CN2CCN(Cc3ccc(Cl)cc3)CC2)c1,-10%,?,-77*,-14%,10µM*,1%
O=C(CCN1C(=O)C2C3C=CC(C3)C2C1=O)Nc1c(F)cccc1F (stereo unspecified),-28%,-18%,48,·,10%,-17%
COc1cc(OC)cc(-c2nc3nc(C)c(CCC(=O)NCC(OC)OC)c(C)n3n2)c1,-12%,-22%,-20,i,11%,8%
Oc1ccc(N=Nc2ccc3c(c2)OCO3)c2ccccc12,·,·,·,·,·,-5%
Oc1ccc(Br)cc1/C=N/NC(=S)NCCc1ccccc1,-11%,2%,-18,1µM*,10µM*,0%
COc1ccc(NC(=O)COC(=O)/C=C/C(=O)OCC(=O)Nc2ccc(OC)c(Cl)c2)cc1Cl,-17%,?,-20,-5%,0%,?
